Laboratory results reported in PubChem BioAssay (NCI).
This is part of a sample that, as a whole, favours compounds with a hit. Of some 83,000 tested, about 20% had one in any assay.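 The endpoint reported here, percent growth, reads 100 for growth as untreated, 0 for no net growth and -100 for all cells dead.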 A number with no mark means an inactive call. The source made the active and inactive calls. Rule for the calls: active = growth percent below 10; inactive = the rest.

Key:
Assay in all cases: NCI-60 one-dose screen, 48 h (100 = growth as untreated, 0 = no growth, -100 = all killed)
Details in all cases: 10 µM unless noted
NCI-H23 lung = system: NCI-H23 lung
NCI-H226 lung = system: NCI-H226 lung
NCI-H322M lung = system: NCI-H322M lung
HOP-62 NSCLC = system: HOP-62 NSCLC
NCI-H460 lung = system: NCI-H460 lung
HOP-92 NSCLC = system: HOP-92 NSCLC
NCI-H522 lung = system: NCI-H522 lung
A549/ATCC NSCLC = system: A549/ATCC NSCLC
786-0 renal = system: 786-0 renal
COLO 205 colon = system: COLO 205 colon

| SMILES | growth (NCI-H23 lung) | growth (NCI-H226 lung) | growth (NCI-H322M lung) | growth (HOP-62 NSCLC) | growth (NCI-H460 lung) | growth (HOP-92 NSCLC) | growth (NCI-H522 lung) | growth (A549/ATCC NSCLC) | growth (786-0 renal) | growth (COLO 205 colon) |
| --- | --- | --- | --- | --- | --- | --- | --- | --- | --- | --- |
| CN(CCO)c1ccc(N2Cc3ccccc3OC3=C2C(=O)c2c(O)ccc(O)c2C3=O)cn1 | -66.5% (active) | 0.236% (active) | -0.583% (active) | -46.3% (active) | -51.2% (active) | -71.9% (active) | -49.8% (active) | -18.9% (active) | -91.2% (active) | -81.8% (active) |
| COc1cccc(/C=N/N=C(N)N)c1 | 103% | 98.3% | 114% | 104% | 111% | 91.1% | 97.4% | 102% | 117% | 109% |
| O=C(/C=C/c1ccccc1)C(Br)C(Br)c1ccccc1 (stereo not given) | 29.4% | -36.8% (active) | 100% | 12.5% | 89.8% | -18.9% (active) | -78.3% (active) | 47.2% | -80.2% (active) | -74.2% (active) |
| COc1ccc(-c2cnc3ccnn3c2-c2cc(OC)c(OC)c(OC)c2)cc1 | 42.7% | 65.5% | 55.8% | 40% | 11.1% | 103% | 10.1% | 46.8% | 40.3% | -31.2% (active) |
| C=CCn1c(SCC(=O)Nc2ccc(C(=O)/C=C/c3ccc(Cl)cc3)cc2)nnc1-c1ccc(Cl)cc1 | 82.8% | 83.1% | 110% | 78.2% | 99.5% | 91% | 68.4% | 73.8% | 93.9% | 98.3% |
| COc1ccc(/C=C2\Cc3c(Br)cccc3C2=O)c(OC)c1 | 66% | 93.7% | 94.7% | 69.6% | 79.8% | 88.2% | 55.9% | 68.9% | 93% | 80.3% |
| CCN(CC)Cc1cc(Nc2ccnc3cc(Cl)ccc23)cc(-c2ccc(Cl)cc2)c1O | 24% | 17.6% | 5.72% (active) | -46.1% (active) | 3.23% (active) | -8.91% (active) | 35.3% | 20.7% | 55% | 55.8% |
| N=c1n(Cc2ccccc2)c(N)cc(=O)n1Cc1ccccc1 | 12.7% | 5.6% (active) | 26.5% | 26.7% | -25% (active) | 99.5% | 10.1% | -47.2% (active) | 19.2% | 66.8% |
| COc1ccc(C2CC(c3cccc(Nc4ccnc5cc(Cl)ccc45)c3)=NN2c2ccccc2)cc1 (stereo not given) | 80% | 89% | 75% | 60% | 43.7% | 57.8% | 54.4% | 52.1% | 91.8% | 80.4% |
| COc1ccc(Br)c2ccccc12 | 109% | 106% | 117% | 103% | 114% | 93.9% | 97.9% | 104% | 115% | 120% |
| COC(=O)C(CCC(=O)CCl)N1C(=O)c2ccccc2C1=O (stereo not given) | 79.1% | 70.1% | 91.7% | 79.9% | 90.1% | 49.7% | -15.1% (active) | 104% | 60.3% | 87.8% |
| CCOC(=O)c1ccc(NC(=O)NC2=NCCS2)cc1 | 18.4% | 13.5% | 77.7% | 35.7% | 19.5% | 73.6% | 20.8% | 22.5% | 33.8% | 103% |
| N#Cc1nc(-c2ccc(Cl)cc2)cc(-c2ccc(Nc3nc(N4CCCCC4)nc(N4CCCCC4)n3)cc2)c1N | 92.1% | 71.2% | 109% | 94.8% | 104% | 101% | 96.9% | 106% | 103% | 113% |
| O=C(Nc1ccc(Oc2ccc(NC(=O)Nc3ccccc3Cl)cc2)cc1)Nc1ccccc1Cl | 41.8% | 61.9% | 75.7% | 81% | 30.2% | 38% | -10.4% (active) | -3.15% (active) | 78.7% | 49% |
| Cc1cc(O)ccc1C1=NN(c2ccc(S(N)(=O)=O)cc2)C(=O)CC1 | 64.3% | 94.6% | 121% | 80.2% | 12.1% | 89.7% | -36.6% (active) | 43.9% | 60.4% | 55.6% |
| Clc1cc(Br)ccc1-c1ccc(CNCC2CCNCC2)o1 | 69.6% | 48.4% | 60.2% | 41% | 9.35% (active) | 56.3% | 55.3% | 17% | 42.3% | 27.9% |
| CNC(=O)c1cc(Oc2ccc(NC(=O)c3[nH]c(SC)nc3-c3ccc(F)cc3)cc2)ccn1 | 75.4% | 81.7% | 85.4% | 95% | 72.6% | 70.6% | 68% | 72.2% | 78.1% | 7.33% (active) |
| CCN1CCN(Cc2ccc(NC(=O)c3nc4ccc5[nH]ncc5c4c4c3CCCC4)cc2C(F)(F)F)CC1 | 74.6% | 60.3% | 2.39% (active) | -29.8% (active) | -73.4% (active) | 44.9% | -76.9% (active) | 6.07% (active) | -88.6% (active) | -76.7% (active) |
| CCOC(CN1CCN(CC(C)C(=O)c2ccccc2)CC1)c1ccccc1 (stereo not given) | 112% | 91.2% | 95.5% | 104% | 99.7% | 97.5% | 73.9% | 96.5% | 106% | 107% |
| Cc1n(Cc2ccc3ccccc3n2)cc[n+]1Cc1ccc2ccccc2c1 | 2.01% (active) | 12.7% | 26% | 13.3% | 10.2% | -6.1% (active) | 3.95% (active) | 33.5% | 63.3% | -38.4% (active) |
| Clc1ccc(-c2nc(Br)cn3ccnc23)cc1 | 85.5% | 74.6% | 93% | 84.3% | 91.5% | 53.6% | 84.6% | 104% | 97.7% | 94.5% |
| COc1ccc2[nH]c(O)c(/C=c3/ccc4c(c3)N=C(c3ccc(C(F)(F)F)cc3)N=4)c2c1 | 82.4% | 96.9% | 76.1% | 100% | 53.5% | 71.9% | 89.6% | 66.4% | 37.3% | 102% |
| COc1ccc(C(=O)C(C#N)c2cc(OC)c(OC)c(OC)c2)cc1 (stereo not given) | 113% | 99.4% | 105% | 109% | 107% | 83.6% | 85.2% | 98.1% | 97.6% | 106% |
| O=C(N=Nc1c(Cl)c(O)c2ccccc2c1O)C(=O)Nc1cccc(C(F)(F)F)c1 | 71.5% | 88.5% | 63.4% | 47.9% | 79.8% | 79.2% | 8.55% (active) | 87.1% | 90.3% | 47.3% |
| O=C(Nc1ccc(OS(=O)(=O)c2ccc(F)cc2)cc1)C12CC3CC(CC(C3)C1)C2 | 74.9% | 87.6% | 92.4% | 54.1% | 63.6% | 48.1% | 66% | 56.2% | 59.3% | 54.3% |
| O=C(Nc1ccc2[nH]c3ccccc3c2c1)c1ccccc1Cl | 67.7% | 81.1% | 56.4% | 45.1% | 22.5% | 76.1% | 15.7% | 40.5% | 62.1% | 14% |
| C=CCn1c(SCC(=O)Nc2ccc(/C(C)=N\O)cc2)nnc1-c1cc(-c2ccc(Cl)cc2)nc2ccccc12 | 24.1% | 50.7% | 26.2% | 49.6% | 17.2% | 50.4% | 22.4% | 19.4% | 23% | 27.8% |
| COc1ccc(-c2nc(-c3ccccc3OCc3ccccc3OC)nc(C)c2C(C)=O)cc1 | 74.8% | 81.5% | 94.7% | 91.5% | 80.6% | 71.2% | 78.3% | 79.7% | 91.3% | 86.7% |
